Hits are enriched below; roughly 5.6% of the tested compounds scored in any of these assays.
Six1-Eya2 blk: Six1/Eya2 interaction inhibition; Q15475+O00167; AlphaScreen GST-Six1/His-Eya2 binding, biochemical; hits give low values; activity change, % (no concentration beside the values); 0.56% of 360,000 active; in the data active = activity change below about -65%; inconclusive = mostly about -30% to -63%
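AlphaScreen with GST-Six1 and His-Eya2 (5X mix: 250 nM and 500 nM), glutathione donor and nickel acceptor beads; buffer 50 mM Tris pH 8.0, 300 mM NaCl, 1 mM TCEP; 1 h at 37 C in the dark.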
PKM2 activator: PKM2 (human) enzyme activation; P14618; 0.34% of 260,000 active; Potency, µM (top dose mostly 57.5 µM), inactives show top-dose activation, hits mostly activators; purified PKM2, Kinase-Glo ATP luminescence, activation; response scale: 0% is enzyme alone, no compound; note: potency is the fitted concentration of half-maximal effect; nearly all actives have a fitted effect of over 55% in size
Target sequence (P14618 whole entry, looked up): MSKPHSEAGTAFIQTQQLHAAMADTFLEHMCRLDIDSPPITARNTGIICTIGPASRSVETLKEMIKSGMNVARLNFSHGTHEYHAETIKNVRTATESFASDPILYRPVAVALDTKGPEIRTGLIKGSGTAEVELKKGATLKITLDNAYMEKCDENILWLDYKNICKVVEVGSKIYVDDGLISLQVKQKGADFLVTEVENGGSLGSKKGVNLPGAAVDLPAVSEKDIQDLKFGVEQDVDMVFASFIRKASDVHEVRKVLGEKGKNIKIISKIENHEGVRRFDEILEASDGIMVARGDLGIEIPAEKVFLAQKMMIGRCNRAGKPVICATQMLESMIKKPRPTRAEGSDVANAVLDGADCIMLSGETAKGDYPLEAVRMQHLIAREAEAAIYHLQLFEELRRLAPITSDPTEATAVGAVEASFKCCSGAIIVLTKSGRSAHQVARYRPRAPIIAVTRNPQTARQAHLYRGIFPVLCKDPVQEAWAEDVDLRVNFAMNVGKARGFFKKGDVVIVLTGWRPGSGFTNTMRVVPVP
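Kinase-Glo luminescence reports ATP generated from ADP (0.1 mM) and PEP (0.5 mM) by purified hPK-M2 after 1 h at room temperature, pH 7.2 imidazole buffer; intermediate enzyme activity allows detecting inhibitors and activators.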
RORgamma inh: ROR gamma (mouse) transcription inhibition. P51450. Drosophila S2 Gal4-RORgamma UAS-luciferase reporter, 20 h. Potency, µM (titrated, usually from 53.6 µM), for the others: at the top dose activity change, negative = inhibition, most hits filed as inhibitors. 5.4% of 310,000 active; note: potency is the fitted concentration of half-maximal effect; nearly all actives have a fitted effect of over 60% in size
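Stable Schneider cell line, Gal4 DNA-binding domain fused to ROR gamma, UAS-luciferase. Cmpd 1 hr RT → CuSO4 700 uM final → 20 hr RT → luciferase reagent 10 min → luminescence.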
CtBP-E1A inh: CtBP/E1A binding inhibition; AlphaScreen GST-E1A/His-CtBP binding, 1536-well; hits give low values; 0.49% of 340,000 active; AID 651724; activity change, % (test concentration not listed); in the data active = activity change below about -65%; inconclusive = mostly about -30% to -63%
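GST-E1A and His-tagged CtBP (125 nM each as 5X stock) were preincubated with pin-transferred compound for 2 h at 37 °C in the dark, then glutathione donor and nickel acceptor beads were added for 1 h before AlphaScreen reading.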
VP16 counter: inhibits Gal4-VP16 luciferase reporter, ROR gamma counter-screen | Potency, µM (titrated, usually from 53.6 µM), without a hit: at the top dose activity, negative = inhibition, actives largely listed as inhibitors | AID 2546 | Drosophila S2 Gal4-VP16 UAS-luciferase, luminescence, 20 h | 3.5% of 310,000 active;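 note: Gal4-VP16 expression switched on by copper sulfate through the metallothionein promoter; potency is the fitted concentration of half-maximal effect; nearly all actives have a fitted effect of over 50% in size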
* = called active by the depositor; u = inconclusive; x = not tested or not shown; ! = not active in a repeat; [ ] = dose if it differs, or a comment. Unless noted, calls come from the whole dose curve; as a rule, active = well fitted curve in the direction sought with a large enough effect; inconclusive = small, poorly fitted or top-dose-only effect, or another doubt; inactive = no such curve, though single readings can be large; an effect the other way counts as inactive or inconclusive. % is set by controls: 0 for no effect and ±100 for the full control effect.

SMILES | Six1-Eya2 blk | PKM2 activator | RORgamma inh | CtBP-E1A inh | VP16 counter
CCC1CCCCN1CCn1c(=S)[nH]c2cc(OC)c(OC)cc2c1=O (stereo not drawn) | -6.5 | -1.9% | 10µM* | -6.7 | -14.1%
CCC(=O)NC(c1cccs1)c1ccc2cccnc2c1O (stereo not drawn) | -93.2* | -4.3% | 0.501µM* | x | 1.12µM*
Cc1ccc(/C=N/Nc2nncc(-c3ccccc3)n2)o1 | -14.7 | -0.8% | 8.91µM* | -2.9 | 12.6µM*
C/C(=N\OCC(=O)OC(C)C(=O)Nc1ccc(C)c(S(=O)(=O)N2CCOCC2)c1)c1ccc2c(c1)OCO2 (stereo not drawn) | -22.6 | x | x | 0.0 | x
COc1cc(/C=N/NC(=S)NCC2CCCO2)cc(OC)c1OC (stereo not drawn) | 6.9 | -7.4% | 4.47µM* | -2.9 | 15.8µM*
Cc1nnc(SCC(=O)c2ccc(C(C)C)cc2)s1 | -7.2 | -4.3% | 35.9% | -3.2 | -5.6%
O=C(NCC1CCCO1)C(=O)N/N=C/c1c(F)cccc1Cl (stereo not drawn) | 3.7 | x | 2.2% | 8.8 | -5.2%
O=C(N/N=C/c1ccccn1)c1cccc(NC(=O)c2ccccc2Cl)c1 | -21.9 | x | -20.6% | u | 3.6%
Cc1oc(=O)c(NC(=O)c2cccc(Cl)c2)cc1C(=O)c1ccccc1 | -4.8 | 7.08µM* | 4.47µM* | 3.0 | 5.01µM*
O=C(NC(=S)NN1CCCCC1c1cccnc1)c1ccc(Br)cc1 (stereo not drawn) | 10.7 | -0.8% | 1.12µM* | 5.5 | 1.41µM*
CC(C)(C)c1ccc(C(=O)NCCOc2ccccc2)cc1 | 7.8 | -1.7%[11.5 µM] | 8.91µM* | -3.7 | u
S=c1[nH]nc(-c2ccc(Cl)cc2)n1-c1ccc(Cl)cc1 | 7.5 | 0.7%[11.5 µM] | 7.08µM* | -15.7 | 7.08µM*
CC(C)CNC(=O)CN(c1cccc(Cl)c1)S(C)(=O)=O | 6.5 | 0.3% | 6.6% | 1.2 | -9.1%
Cc1ccc(SCC(Cc2ccccc2)N2CCN(CCc3ccccc3)CCC2=O)cc1 (stereo not drawn) | x | x | 7.4% | x | 0.9%
O=c1cc[nH]c2c(Cl)cccc12 | 2.3 | -6.4% | 3.6% | x | u
COCCN(CCOC)S(=O)(=O)c1ccc(C(=O)Nc2c(C)n(C)n(-c3ccccc3)c2=O)cc1 | 20.7 | -0.4% | 9.8% | 5.9 | 2.2%
COC(=O)c1ccc(/C=N/NC(=S)NC(C)C)cc1 | -7.0 | -10.8% | 2µM* | -4.5 | 7.08µM*
COCCn1c(C)cc(C(=O)CSc2nc3ccccc3o2)c1C | -8.3 | -1.1% | -6.7% | -12.7 | u
Nc1ccc(Br)c2c1C(=O)c1ccccc1C2=O | u | 0.7% | u | -75.2* | -3.0%
COc1cc(CC(=O)N2CCN(C(=O)C3CCCO3)CC2)cc(OC)c1OC (stereo not drawn) | 1.9 | x | x | 5.0 | x
O=C(NC(=S)Nc1ccc2c(c1)OCCO2)c1cccc(Br)c1 | -23.0 | -1.1% | 5.01µM* | -17.8 | u
O=C(N/N=C/c1c(O)ccc2ccccc12)c1ccc(CO)nc1 | -86.7* | 3.5% | 3.98µM* | -92.0* | 6.31µM*
CO[C@H]1COC(=O)[C@H](C)COC(=O)[C@@H](Cc2ccccc2)NC(=O)C/C=C\[C@H]1C | x | x | 9.6%[10 µM] | x | 10.7%[10 µM]
C=COCCNC(=S)Nc1cccc(Cl)c1 | -6.6 | -0.6% | 6.31µM* | -15.9 | u
COc1cc2[nH]c(=S)n(CC3CCCO3)c(=O)c2cc1OC (stereo not drawn) | -3.8 | -4.1% | u | -1.0 | u
SMILES | Six1-Eya2 blk | PKM2 activator | RORgamma inh | CtBP-E1A inh | VP16 counter
COc1ccc(NC(=O)O/N=C/c2c(C)nn(C(C)(C)C)c2C)cc1 | 3.7 | 4.6% | 2.51µM* | x | 11.2µM*
O=C(COc1ccc([N+](=O)[O-])cc1)NNC(=S)NC(=O)c1ccc(Br)cc1 | -1.1 | x | 3.16µM* | 0.0 | u
O=S(=O)(Nc1c(S(=O)(=O)c2ccccc2)c2nc3ccccc3nc2n1C1CCCCC1)c1ccccc1 | 22.2 | 5.9% | -7.7%[10 µM] | -11.8 | -19.1%
Cc1ccc(NC(=O)C(=Cc2ccc(C(=O)O)cc2)C(=O)Nc2ccc(C)cc2C)c(C)c1 | -21.1 | 9.5% | 15.8µM* | 4.3 | u
C=CCn1c(CSCc2ccc(F)cc2)n[nH]c1=S | -8.8 | -0.9%[11.5 µM] | 3.16µM* | x | 3.55µM*
CCCNC(=S)N1CCC(NC(=O)c2cccc(C)c2)CC1 | 9.5 | 14.7% | -12.8%[1.91 µM] | -10.2 | 0.3%
COc1ccc(N=Nc2nc(-c3ccccc3)c(-c3ccccc3)[nH]2)cc1 | -69.8* | -0.5% | 2.24µM* | 1.7 | 2.82µM*
O=c1c2cc(N3CCOCC3)ccc2[nH]c(=S)n1Cc1ccco1 | -24.5 | u | 14.1µM* | -12.6 | u
Oc1cccc(/C=N\Nc2nncc(-c3ccccc3)n2)c1 | -6.5 | -18.6% | -6.2% | x | u
Cc1cc(=O)oc2cc(OCC(=O)NC3CCCCC3)ccc12 | 5.1 | x | 2.6% | 3.5 | -4.0%
COc1ccc(CNC(=O)COC(=O)c2ccc(Br)o2)cc1 | 20.5 | x | x | x | x
Cc1ccc(S(=O)(=O)N(CC(=O)Nc2ccccc2C(=O)O)c2ccccc2)cc1 | -3.3 | -0.7% | 0.2% | -8.0 | 1.3%
COC(=O)COc1coc(CN2CCN(c3cccc(Cl)c3)CC2)cc1=O | 15.2 | x | u | 5.7 | -8.6%
COc1cc(/C=C2\SC(=S)N(NC(=O)c3ccc(O)c(OC)c3)C2=O)ccc1O | -6.0 | x | 7.08µM* | u | u
COc1ccc(-c2nn(-c3ccccc3)cc2/C=N/NC(=O)c2cccc(S(=O)(=O)Nc3ccccc3Cl)c2)cc1 | -19.7 | 1.0% | 1.78µM* | -0.6 | 1.78µM*
COc1ccc(-c2nnc(NC(=O)C3=COCCO3)o2)cc1 | -28.9 | -8.0% | 3.55µM* | -19.3 | 2.82µM*
CC(C)NC(=O)N[C@H]1CC[C@H](CC(=O)NCc2ccc(Oc3ccccc3)cc2)O[C@@H]1CO | 5.6 | x | x | -2.1 | x
CCOC(=O)c1sc(=S)n(C)c1C | 1.8 | 10.6% | 5.4% | 9.1 | -0.4%
CCCCC1C(=O)N(c2ccccc2)N(c2ccc(O)cc2)C1=O (stereo not drawn) | -2.3 | x | 4.47µM* | 0.7 | 5.62µM*
Cc1ccn2cc(-c3cccc([N+](=O)[O-])c3)nc2c1 | -2.2 | -40.0% | 10µM* | -5.9 | u
Cc1ccc(C2CC2C(=O)NNC(=S)Nc2cccc(Cl)c2)cc1 (stereo not drawn) | -10.5 | -1.2% | -26.3% | -4.1 | -5.1%
Oc1c(C(c2ccccc2)N2CCCCC2)sc2ncnn12 (stereo not drawn) | 2.7 | -17.6% | 7.94µM* | -1.2 | -2.7%
Cc1ccc(SCCNC(=S)Nc2cc(C)ccc2C)cc1 | -23.0 | 1.8% | 6.31µM* | -0.4 | 7.94µM*

High-throughput results as filed in PubChem BioAssay.
